# Hits are enriched below; roughly 0.55% of the tested compounds scored in any of these assays.
# USP1 inh – Inhibitors of USP1/UAF1: Primary Screen; recombinant USP1/UAF1, Ub-Rhodamine cleavage fluorescence; Ubiquitin carboxyl-terminal hydrolase 1 (Homo sapiens), O94782; 390,000 compounds, 0.23% hits; Potency, µM (titrated, usually from 57.1 µM), without a hit: at the top dose activity change, negative = inhibition, usual class: inhibitors; further: on the % scale 0 is the no-effect control and ±100 the full control effect; nearly all actives have a fitted effect of over 60% in size
# Target sequence (O94782 whole entry, looked up): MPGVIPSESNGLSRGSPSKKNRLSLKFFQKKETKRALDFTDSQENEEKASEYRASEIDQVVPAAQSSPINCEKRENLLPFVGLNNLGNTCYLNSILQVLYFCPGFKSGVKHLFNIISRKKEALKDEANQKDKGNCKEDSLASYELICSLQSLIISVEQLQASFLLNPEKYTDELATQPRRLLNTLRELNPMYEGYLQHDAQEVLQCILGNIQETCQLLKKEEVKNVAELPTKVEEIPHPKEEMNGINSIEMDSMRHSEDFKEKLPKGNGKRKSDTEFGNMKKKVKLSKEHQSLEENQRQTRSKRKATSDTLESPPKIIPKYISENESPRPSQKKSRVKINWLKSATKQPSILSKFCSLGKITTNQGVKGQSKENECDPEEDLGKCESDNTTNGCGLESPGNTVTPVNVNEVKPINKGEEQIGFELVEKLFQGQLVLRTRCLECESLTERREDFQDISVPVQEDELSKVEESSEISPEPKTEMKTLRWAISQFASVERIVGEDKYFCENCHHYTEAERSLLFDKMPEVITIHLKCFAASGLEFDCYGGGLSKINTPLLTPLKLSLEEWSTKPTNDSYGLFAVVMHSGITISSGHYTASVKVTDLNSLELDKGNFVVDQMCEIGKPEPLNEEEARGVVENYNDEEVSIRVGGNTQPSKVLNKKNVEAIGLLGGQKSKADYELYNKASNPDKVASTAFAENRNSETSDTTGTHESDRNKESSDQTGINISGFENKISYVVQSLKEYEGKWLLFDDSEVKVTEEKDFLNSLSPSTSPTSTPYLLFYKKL
#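 USP1/UAF1 complex at 1 nM was preincubated with compound for 15 min at room temperature, then Ub-Rho substrate (150nM final) was added. Fluorescence (480/540 nm) was read kinetically, 6 reads every 60 seconds.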
# EPAC1 agonist – qHTS for Agonist of cAMP-regulated guanine nucleotide exchange factor 3 (EPAC1): primary screen; Rap guanine nucleotide exchange factor 3 (Homo sapiens), O95398; EPAC1 agonist qHTS, biochemical assay; response scale: 100% = response to 6.5 mM cAMP; Potency, µM (top dose mostly 154 µM), for the others: at the highest dose activation, most hits filed as activators; 360,000 compounds, 0.073% hits; AID 720707, 2013; further: nearly all actives have a fitted effect of over 60% in size
#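 Compounds were pinned as a concentration titration into mixtures of EPAC1 (100 nM), BODIPY-GDP-loaded Rap1B (250 nM) and GDP (50 uM). After 5 min at room temperature, fluorescence was followed for 30 min; activity was scaled to 6.5 mM cAMP.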
# EPAC2 ag – qHTS for Agonist of cAMP-regulated guanine nucleotide exchange factor 4 (EPAC2): primary screen; Rap guanine nucleotide exchange factor 4 (Homo sapiens), Q8WZA2; EPAC2 activation, biochemical qHTS; response scale: 100% = 6.5 mM cAMP response; Potency, µM (series often up to 154 µM), for inactives: top-dose activation, usual class: activators; 360,000 compounds, 0.079% hits; further: nearly all actives have a fitted effect of over 50% in size
#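 In this primary screen, activation is scored as increased exchange of BODIPY-GDP from Rap1B by 100 nM EPAC2, with 50 uM GDP as competitor. Signal is normalized to the 6.5 mM cAMP agonist control.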
# EPAC1 antagonist – qHTS for Antagonist of cAMP-regulated guanine nucleotide exchange factor 3 (EPAC1): primary screen; Potency, µM (highest dose often 115 µM), for the others: top-dose activity change, negative = inhibition, actives largely listed as inhibitors; 360,000 compounds, 0.14% hits; Rap guanine nucleotide exchange factor 3 (Homo sapiens), O95398; EPAC1 GEF assay, Rap1b-BODIPY-GDP exchange fluorescence; AID 720709, 2013;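 further: plate controls were vehicle for no effect and positive control for full effect; nearly all actives have a fitted effect of over 50% in size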
# EPAC2 antag – qHTS for Antagonist of cAMP-regulated guanine nucleotide exchange factor 2 (EPAC2): primary screen. Rap guanine nucleotide exchange factor 4 (Homo sapiens), Q8WZA2. EPAC2 GEF exchange of Rap1B-BODIPY-GDP, fluorescence. Potency, µM (highest dose often 114 µM), for the others: at the top dose activity, negative = inhibition, usual class: inhibitors. 360,000 compounds, 0.18% hits; further: on the % scale 0 is the no-effect control and ±100 the full control effect; nearly all actives have a fitted effect of over 45% in size
# HEK293 tox – qHTS of GLP-1 Receptor Inverse Agonists: Cytotox Screen. 410,000 compounds, 0.13% hits. Potency, µM (doses to about 38.3 µM), inactives show top-dose activity change, negative = inhibition, usual class: inhibitors. AID 624418, 2012. HEK293 cAMP-luciferase reporter cells, luminescence, 24 h;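 further: loss of luciferase light is scored as toxicity; on the % scale 0 is the no-effect control and ±100 the full control effect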
#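 Compound-treated cells are incubated 24 hr at 37 deg C under 5% CO2 after a 12 hour attachment period, then luciferase detection reagent is added and luminescence is measured following 12 min at room temperature; lowered signal indicates toxicity.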
# Numbers without * were called inactive; i = inactive; u = inconclusive; x = not tested or not shown; ! = repeats disagree; [ ] = dose if it differs, or a comment. The call rests on the fitted dose curve; in most records, active means well fitted curve in the direction sought with a large enough effect; inconclusive means small, poorly fitted or top-dose-only effect, or another doubt; inactive means no such curve, though single readings can be large; an effect the other way counts as inactive or inconclusive. Potency means the concentration at half of the fitted maximal effect.
SMILES,USP1 inh,EPAC1 agonist,EPAC2 ag,EPAC1 antagonist,EPAC2 antag,HEK293 tox
Cc1ccc(S(=O)(=O)/N=C2\C=C(NS(=O)(=O)c3ccccc3)C(=O)c3ccccc32)c(C)c1,-14.2%,-5.8%,2.2%,-0.1%,u,-14.4%
Cc1ccc(-n2c(-c3ccccc3)n[nH]c2=S)c(C)c1,-15.6%,-4.8%,-2.1%,10.1%,1.7%,10µM*
N#C/C(=C(/O)CSc1ccccn1)c1nc2ccccc2s1,-25.7%,10.3%,5.4%,0.0%,-17.9%,-22.3%
O=C1c2cccc3c(N4CCCCC4)ccc(c23)C(=O)N1c1ccccn1,-22.1%,-0.3%,-9.5%,2.3%,-18.0%[57.1 µM],82.9%
COc1ccc(NC(=O)CSc2nnc(-c3nonc3NC(C)=O)n2C)cc1Cl,-11.0%,x,x,x,x,14.8%
Cc1ccc(S(=O)(=O)/N=C2\C=C(Nc3ccc(O)cc3)C(=O)c3ccccc32)cc1,11.2µM*,26.8%,18.8%,u,-16.7%,2.82µM*
COc1ccc(N/N=C(/N=Nc2nc(C)cc(=O)[nH]2)c2ccccc2)cc1,-12.7%,9.7%,-17.7%,6.0%,-3.3%,3.98µM*
NC(Cc1ccccc1)c1csc(NC(=O)Nc2ccccc2Oc2ccccc2)n1 (centres undefined),x,-0.7%,7.7%,-8.8%,-5.5%,-7.6%
COc1cc(OC)c2c(O)c3c(c(-c4c5c(c(O)c6c(OC)cc(OC)cc46)CO[C@@H](C)[C@H]5O)c2c1)[C@H](O)[C@H](C)OC3,u,-32.9%,-20.5%,35.5µM*,10.4%,1.5%
CC1=NNC(=O)/C1=C\c1cn(-c2ccccc2)nc1-c1cccs1,-16.5%,20.6%,20.8%,-21.0%,7.9%[57.1 µM],7.94µM*
Cc1ccccc1-n1sc2cc(F)ccc2c1=O,-20.1%,4.4%,0.8%,u,-3.4%,4.47µM*
COc1ccc(OC)c(/C=C2\SC(=S)N(NS(=O)(=O)c3ccc(C)cc3)C2=O)c1,u,8.9%,8.6%,56.2µM*,u,-25.8%
CN(C)S(=O)(=O)c1cccc(N=C2NN=C(c3ccccc3)CS2)c1,u,4.7%,2.5%,u,6.6%,u
CSc1c(C#N)c(N)nc2sc(C(=O)c3ccc(Cl)c(Cl)c3)c(N)c12,-7.9%,100µM*,12.4%,-1.3%,11.0%,14.4%
COc1ccc(C(=O)c2sc3nc4c(c(C(F)(F)F)c3c2N)CN(C(C)=O)CC4)cc1OC,39.8µM*,x,x,x,x,-10.5%
Cc1ccc(-c2nc(-c3cc4cccc(OCc5cccc(F)c5)c4oc3=O)no2)cc1,30.1%,x,x,x,x,1.6%
COc1cccc(-n2cc(C(=O)Oc3ccc(F)cc3)c3ccccc3c2=O)c1,-16.7%,x,x,x,x,9.7%
Cc1ccc(-n2ccnc(NCCc3ccc(S(N)(=O)=O)cc3)c2=O)cc1C,4.1%,x,x,x,x,10.5%
Cc1ccc2nc(/C(C#N)=C\c3ccc(N4CCOCC4)o3)[nH]c2c1,25.1µM*,u,39.8µM*,41.4%,16.7%,78.4%
Cc1ccc(NC2=C/C(=N/S(=O)(=O)c3cccs3)c3ccccc3C2=O)cc1,u,1.1%,-7.8%,-15.1%,6.5%,u
CN(C)CCCN(C(=O)c1cc2cc([N+](=O)[O-])ccc2s1)c1nc2cc3c(cc2s1)OCCO3,0.1%,19.1%,26.8%,u,50.1µM*,-23.3%
CCCN1C(=O)c2ccccc2NC1c1ccc(Cl)c(Cl)c1 (centres undefined),-24.0%,7.9%,3.6%,-29.8%,28.2µM*,-12.3%
Cc1ccc(NC2=C(NCCO)C(=O)c3ccccc3C2=O)cc1,14.1µM*,-3.7%,-4.9%,-28.5%,u,9.6%
Cc1ccc(Oc2ccccc2NC(=O)CSCC(=O)Nc2cc(C)on2)cc1,-21.6%,112µM*,3.7%,-12.6%,-6.7%,-12.7%
CCc1c(C)nc2nncn2c1Nc1ccc(Cl)cc1,u,x,x,x,x,1.5%
SMILES,USP1 inh,EPAC1 agonist,EPAC2 ag,EPAC1 antagonist,EPAC2 antag,HEK293 tox
Cc1ccc(S(=O)(=O)/N=C2\C=C(Nc3cccc(C(=O)O)c3)C(=O)c3ccccc32)cc1,14.1µM*,-2.4%,-0.7%,-27.5%,u,u
CCc1ccc(S(=O)(=O)/N=C2\C=C(Nc3ccc(C(=O)O)cc3)C(=O)c3ccccc32)cc1,17.8µM*,3.7%,-5.7%,-22.0%,-15.3%,u
COc1cc(NCCCCCCN)c2ncccc2c1OC,8.91µM*,7.6%,13.8%,-10.0%,-22.9%,-25.8%
CCOc1ccccc1NC(=O)Cn1cnc2c1c(=O)n(C)c(=O)n2C,-7.4%,x,x,x,x,-1.8%
CCn1c2c(c(=O)n3ncc(C(=O)Nc4cccc(Cl)c4C)c13)CN(Cc1ccc(OC)cc1)CC2,u,x,x,x,x,-1.5%
O=C1CCc2cc(NS(=O)(=O)c3ccc([N+](=O)[O-])cc3)cc3c2N1CC3,-7.3%,79.4µM*,5.3%,-7.8%,9.6%,8.4%
CC(C)(C)NC(=O)NC(=O)CN1CCN(S(=O)(=O)c2ccccc2)CC1,-1.3%,3.2%,-3.6%,-4.7%,4.1%,-7.2%
CCN1CCc2c(sc(NC(=O)c3ccc(S(=O)(=O)N(C)c4ccccc4)cc3)c2C(=O)NC)C1,u,8.3%,100µM*,7.0%,18.4%,23.3%
CCCN1CCCc2cc(CN)ccc21,15.8µM*,6.9%,9.4%,-8.0%,-0.6%,49.1%
Cc1ccc(N2C(=O)c3cccc4c(N)ccc(c34)C2=O)c2cccnc12,25.1µM*,u,100µM*,112.8%,278.8%,16.2%
O=C(Cc1ccc(Cl)cc1)Nc1cccc(C(=O)Nc2ccccc2C(=O)O)c1,-8.7%,-11.0%,2.7%,100µM*,-1.4%,2.7%
